The values that follow come from PubChem BioAssay (Tox21).

Records with an inconclusive call do not appear. The source made the active and inactive calls. Unless noted, calls come from the whole dose curve; as a rule, active = well fitted curve in the direction sought with a large enough effect in the repeat runs; inconclusive = weak or mixed curves; inactive = no such curve, though single readings can be large; an effect the other way counts as inactive or inconclusive.

The nature of assay [1]: A CellTox Green Cytotoxicity Assay to monitor cytotoxicity in HEK293 cells - 32 hour (AID 1224881). Note: nearly all actives have a fitted effect of over 40% in size. The method in brief:
(§1)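 Fluorescence intensity, read at 0, 8, 16, 24, 32 and 40 h of compound treatment, reflected dye binding to DNA of dead HEK293 cells; compounds (23 nL, DMSO) were added 5 h after plating cells with reagent.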

Assay [2] is described as follows: A CellTox Green Cytotoxicity Assay to monitor cytotoxicity in HepG2 cells - 0 hour (AID 1224882). Note: nearly all actives have a fitted effect of over 35% in size. The method in brief:
(§2)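 Using 1536-well format, dye-containing HepG2 suspension was seeded, allowed 5 h at 37 C/5% CO2, dosed by pintool with compounds, positive and negative controls, and imaged for fluorescence across 40 h.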

The nature of assay [3]: A CellTox Green Cytotoxicity Assay to monitor cytotoxicity in HepG2 cells - 32 hour (AID 1224883). Note: nearly all actives have a fitted effect of over 50% in size. Note: potency is the fitted concentration of half-maximal effect. An outline of the steps:
as §2

Assay [4] is described as follows: A CellTox Green Cytotoxicity Assay to monitor cytotoxicity in HEK293 cells - 8 hour (AID 1224884). Note: nearly all actives have a fitted effect of over 35% in size. The method in brief:
as §1

Assay [5] can be described thus: qHTS RealTime-Glo MT Cell Viability Assay in HepG2 cells - 16 hour (AID 1224885). Note: nearly all actives have a fitted effect of over 50% in size. The method in brief:
(§3)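 Viability was tracked continuously by NanoLuc luminescence from prosubstrate reduced by living HepG2 cells, at successive time points over 40 h of compound exposure. Cells with reagent were preincubated 5 h at 37 °C before compound addition.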
For orientation: In qHTS, concentration-response curves come from the screen itself.

Assay [6] in a line: A CellTox Green Cytotoxicity Assay to monitor cytotoxicity in HEK293 cells - 16 hour (AID 1224888). Note: nearly all actives have a fitted effect of over 35% in size. An outline of the steps: as §1
Assay [7] can be described thus: qHTS RealTime-Glo MT Cell Viability Assay in HepG2 cells - 0 hour (AID 1224889). Note: nearly all actives have a fitted effect of over 50% in size. Note: potency is the fitted concentration of half-maximal effect. The method in brief:
as §3

Assay [8] is described as follows: A CellTox Green Cytotoxicity Assay to monitor cytotoxicity in HepG2 cells - 8 hour (AID 1224890). Note: nearly all actives have a fitted effect of over 45% in size. An outline of the steps:
as §2

A short description of assay [9]: qHTS assay to identify small molecule antagonists of the estrogen receptor alpha (ER-alpha) signaling pathway using the BG1 cell line in the presence of 0.1 nM 17-beta-estradiol - cell viability counter screen (AID 1259241). Note: nearly all actives have a fitted effect of over 40% in size. The method in brief:
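Estradiol-stimulated (0.1 nM) VM7Luc4E2 cells exposed to compounds 22 hr; viability measured by fluorescence of cleaved CellTiter-Fluor substrate after 30 min.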

Assay [10] in a line: qHTS assay to identify small molecule antagonists of the androgen receptor (AR) signaling pathway using the MDA cell line in the presence of 0.5 nM R1881 - cell viability counter screen (AID 1259242). Note: nearly all actives have a fitted effect of over 45% in size. An outline of the steps:
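Viability of MDA-kb2 cells was multiplexed with the luciferase AR readout; after 16 hr with compounds and R1881 at 0.5 nM final, CellTiter-Fluor fluorescence was recorded.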

The target in assay [11] is Estrogen receptor (Homo sapiens) (UniProt P03372). The assay can be described thus: qHTS assay to identify small molecule antagonists of the estrogen receptor alpha (ER-alpha) signaling pathway using the BG1 cell line in the presence of 0.1 nM 17-beta-estradiol (AID 1259244). Note: nearly all actives have a fitted effect of over 50% in size. An outline of the steps: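 Estradiol at 0.1 nM (final) stimulates the endogenous ER-alpha of VM7Luc4E2 cells carrying an ERE-driven luciferase; compounds are co-incubated 22 h at 37C and luciferase output quantified by luminescence.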

The nature of assay [12]: qHTS assay to identify small molecule HDAC inhibitors (AID 1259364).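 Note: wild-type HCT-116 cells with endogenous class I/II HDAC activity; top concentration of the series differs between compounds; nearly all actives have a fitted effect of over 45% in size.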 An outline of the steps:
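Read-out: luminescence of HDAC-Glo I/II reagent, 30 min RT, reflecting class I/II deacetylase activity in whole HCT-116 cells pre-exposed 2 h to DMSO-dissolved compounds.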

Assay [13] can be described thus: qHTS assay to identify small molecule HDAC inhibitors - cell viability counter screen (AID 1259365). The method in brief:
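After overnight seeding at 1,500 cells per well, wild-type HCT-116 cultures took up compounds in DMSO for 2hr at 37 C. Viable cell content came from luminescence with CellTiter-Glo.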

Assay [14] in a line: qHTS assay to identify small molecule agonists of the sonic hedgehog signaling (Shh) pathway - cell viability counter screen (AID 1259366). Note: nearly all actives have a fitted effect of over 50% in size. The method in brief:
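Same-well cytotoxicity read. Gli1-Luc reporter 3T3 cells; compounds 24hr, 37C/5% CO2; CellTiter-Fluor fluorescence.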

A short description of assay [15]: qHTS assay to identify small molecule antagonists of the sonic hedgehog signaling (Shh) pathway - cell viability counter screen (AID 1259367). Note: nearly all actives have a fitted effect of over 55% in size. The method in brief:
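Cells: 3T3 Gli1-Luc, 2,000/well, 4 hr pre-incubation. Compounds in DMSO, then conditioned medium. Incubation 24 hr, 37C, 5% CO2. CellTiter-Fluor at 23 hr, 1 hr, fluorescence.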

Assay [16] can be described thus: qHTS assay to identify small molecule agonists of the sonic hedgehog signaling (Shh) pathway (AID 1259368; calls by dose curve;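 note: NIH/3T3-derived 3T3Gli1-Luc cells carrying a stable Gli1-driven firefly luciferase reporter; series mostly up to about 92 µM; nearly all actives have a fitted effect of over 15% in size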). An outline of the steps:
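A Gli1 transcriptional response element controlled firefly luciferase in 3T3Gli1-Luc cells. Compounds and a positive control were added 4 hr after plating, and cells were incubated a further 24 hr at 37 C before luminescence detection.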

A short description of assay [17]: qHTS RealTime-Glo MT Cell Viability Assay in HEK293 cells - 8 hour (AID 1224887). An outline of the steps: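 Viable HEK293 cells reduce a cell-permeant prosubstrate; the product diffuses out and is consumed by NanoLuc in the medium to give light. Compounds went in after a 5 h incubation and plates were read over the treatment course.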
A short description of assay [18]: qHTS assay to identify small molecule phospholipidosis (PLD) inducers (AID 1259344; active = well fitted curve in the direction sought with a large enough effect; an effect the other way counts as inactive or inconclusive). An outline of the steps:
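Phospholipidosis is scored by imaging LipidTOX-stained pits in HepG2 cells exposed to compound for 24 h at 37 C; pit counts and integrated intensities per well and per cell serve as outputs.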

Assay [19] can be described thus: qHTS RealTime-Glo MT Cell Viability Assay in HEK293 cells - 24 hour (AID 1224886). Note: nearly all actives have a fitted effect of over 50% in size. Note: potency is the fitted concentration of half-maximal effect. The method in brief:
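Viability tracked continuously by luminescence as live cells reduce a prosubstrate for NanoLuc; HEK293 cells preincubated 5 h, compound-treated at 37 C, and read at 0, 8, 16, 24, 32 and 40 h.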

Sequence of Estrogen receptor (Homo sapiens) (P03372 whole entry, looked up): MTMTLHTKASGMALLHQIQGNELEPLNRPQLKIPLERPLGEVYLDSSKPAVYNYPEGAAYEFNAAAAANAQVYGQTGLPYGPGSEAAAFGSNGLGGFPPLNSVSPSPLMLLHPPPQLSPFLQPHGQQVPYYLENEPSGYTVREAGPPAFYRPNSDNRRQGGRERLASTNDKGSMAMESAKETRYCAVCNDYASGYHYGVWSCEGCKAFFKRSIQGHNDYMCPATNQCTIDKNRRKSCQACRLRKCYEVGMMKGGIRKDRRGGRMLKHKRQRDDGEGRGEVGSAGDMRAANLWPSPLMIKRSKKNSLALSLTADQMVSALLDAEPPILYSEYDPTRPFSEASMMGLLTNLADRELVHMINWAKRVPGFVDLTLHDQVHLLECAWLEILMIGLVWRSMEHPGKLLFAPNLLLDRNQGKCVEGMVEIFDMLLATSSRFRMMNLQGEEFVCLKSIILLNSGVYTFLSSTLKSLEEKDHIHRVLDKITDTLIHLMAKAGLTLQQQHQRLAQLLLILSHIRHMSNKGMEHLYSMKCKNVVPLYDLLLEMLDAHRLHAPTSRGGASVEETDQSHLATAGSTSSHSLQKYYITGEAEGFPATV

Turning to `CSc1nc(N=[N+]=[N-])nc(NC(C)C)n1`, the Potency result in [1], in assay [3], in assay [4], in assay [5], in [6] and in assay [7] was “inactive” each time. The Potency result in assay [8], in [11], in assay [12], in assay [14] and in [15] was “inactive” throughout. Moreover, the result in assay [2], in assay [9], in assay [10], in [13] and in assay [16] was inactive.

For the compound `Clc1cccc(N2CCNCC2)c1`, the Potency result in [1], in assay [3], in assay [4], in assay [5], in assay [17] and in assay [6] was “inactive” throughout. Further, the Potency result in [7], in assay [8], in assay [11], in [12], in [14] and in assay [15] was “inactive” throughout. Besides, the call in assay [2], in [9], in assay [10], in assay [18], in assay [13] and in [16] was inactive.

In the case of `CCCSC(=O)N(CCC)CCC`, the Potency entry in assay [1], in assay [3], in assay [4], in assay [19], in [17] and in [6] was “inactive” each time. For the same compound, the Potency entry in [7], in assay [8], in [12], in [14] and in assay [15] was “inactive” throughout. Moreover, the result in assay [2], in assay [9], in [10], in assay [13] and in assay [16] was inactive.

Take `ClC(Br)Br`: the Potency entry in assay [1], in assay [3], in assay [4], in [5], in assay [17] and in assay [7] was “inactive” throughout. Also, the Potency entry in assay [8], in assay [11], in assay [12], in assay [14] and in [15] was “inactive” each time. Moreover, the result in assay [2], in assay [9], in [10], in assay [13] and in assay [16] was inactive.

As for `CCOC(=O)N(C)C(=O)CSP(=S)(OCC)OCC`, the Potency result in assay [1], in assay [3], in assay [5], in assay [19], in assay [17] and in assay [6] was “inactive” throughout. Further, the Potency entry in assay [8], in assay [12], in assay [14] and in [15] was “inactive” in each case. The result in assay [2], in assay [9], in assay [10], in assay [13] and in assay [16] was inactive.

Turning to `C[C@]1(O)CC[C@H]2[C@@H]3CCC4=CC(=O)CC[C@]4(C)[C@@]3(F)[C@@H](O)C[C@@]21C`, the Potency entry in assay [1], in [3], in assay [4], in assay [19], in assay [17] and in assay [8] was “inactive” each time. The Potency result in [12], in assay [14] and in [15] was “inactive” in each case. Besides, the call in assay [2], in assay [9], in assay [10], in [13] and in assay [16] was inactive. Moreover, the Potency in assay [7] was 12.4 µM (active).

Turning to `CSc1ccc(C(=O)C(C)(C)N2CCOCC2)cc1`, the Potency result in assay [1], in [3], in assay [4], in assay [17], in assay [6] and in assay [7] was “inactive” each time. For the same compound, the Potency result in [8], in assay [12], in [14] and in assay [15] was “inactive” throughout. Further, the result in assay [2], in [9], in assay [10], in assay [13] and in assay [16] was inactive.

As to `CN/C(=N\[N+](=O)[O-])NCC1CCOC1` (centres undefined), the Potency result in assay [1], in assay [3], in assay [5], in [19], in assay [17] and in assay [6] was “inactive” in each case. Moreover, the Potency entry in assay [7], in assay [8], in assay [12], in assay [14] and in assay [15] was “inactive” throughout. For the same compound, the compound was classed as inactive in assay [2], in assay [9], in [10], in assay [13] and in assay [16].

In the case of `CCCCc1ccc(O)cc1`, the Potency result in assay [1], in assay [4], in assay [6], in assay [7], in [8] and in assay [11] was “inactive” each time. The Potency result in assay [12], in assay [14] and in assay [15] was “inactive” throughout. The call in assay [2], in [9], in assay [10], in [13] and in assay [16] was inactive. Also, the Potency in [3] was 21.8 µM (active); in [19], 19.5 µM (active).

For the compound `ClCCOCOCCCl`, the Potency entry in assay [1], in assay [3], in [5], in assay [19], in assay [17] and in assay [6] was “inactive” each time. Moreover, the Potency result in assay [7], in [8], in assay [12] and in assay [14] was “inactive” in each case. For the same compound, the result in [2], in [9], in assay [10], in assay [13] and in assay [16] was inactive.

`CC1CCC(=O)O1` (centres undefined): the Potency entry in [1], in assay [3], in assay [5], in assay [19], in assay [17] and in assay [6] was “inactive” in each case. Further, the Potency entry in assay [7], in assay [8], in [12], in assay [14] and in [15] was “inactive” in each case. Moreover, the compound was called inactive in assay [2], in assay [9], in assay [10], in [13] and in [16].

In the case of `CCC(Cl)[N+](=O)[O-]` (centres undefined), the Potency result in [1], in assay [3], in [5], in assay [19], in assay [17] and in assay [7] was “inactive” each time. The Potency result in assay [8], in assay [11], in assay [12], in assay [14] and in assay [15] was “inactive” each time. For the same compound, the result in [2], in [10], in [13] and in assay [16] was inactive.
